High-throughput results (PubChem BioAssay)
Hits are enriched below; roughly 11% of the tested compounds scored in any of these assays.
Ins promoter up = MIN6 insulin promoter up-regulation | MIN6 insulin promoter-GFP reporter, high-content imaging; active compounds read high | z-score at 5 µM | actives 0.3% (n = 190,000) | AID 1625;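 active = z-score above 3 at 5 µM with at least 500 cells counted in the well; inconclusive = wells under 500 cells, flagged as cytotoxic or low count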
WT yeast gro inh = growth inhibition of WT yeast, mitochondrial fusion screen. mitochondrial fusion phenotypic screen, WT strain. inhibition, % at 10 µM. actives 2.1% (n = 190,000). AID 1362; in the data active = inhibition above about 58%; tested in S. cerevisiae
Autophagy mod = modulators of autophagy | MEF GFP-LC3 puncta imaging; test concentration mostly 10 µM | calls only at 10 µM (by protocol) | actives 0.98% (n = 190,000) | AID 463193;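 active = percentage of spot-positive cells more than 3 SD above its plate mean, without a fluorescence outlier flag or 80% toxicity; inconclusive = no clear call, values can overlap the other calls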;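 note: spot-positive cell cutoff set from DMSO-treated cells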
Lmaj promast = inhibitors of Leishmania major promastigote growth; Leishmania major promastigotes, resazurin fluorescence viability; inhibition, % at 10 µM; actives 9% (n = 200,000); in the data active = inhibition above about 50%;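 note: promastigotes grown with compound for 44 hours at 28 °C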
Insulin prom inh = TRM-6 insulin promoter activity inhibition; TRM-6 cells (human fetal islet line), insulin promoter-eGFP reporter, imaging; reporter expression induced with tamoxifen; inhibition, % at 2 µM; actives 0.9% (n = 130,000);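 active = inhibition above the mean plus 3 SD, with well images judged a real hit on visual review, cut at about 60% in these data, passing the limit was not always enough; inconclusive = inhibition over the cutoff but images rejected on review; inactive = inhibition not above the cutoff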
An asterisk follows results filed as active; i = inactive; ? = inconclusive; / = no result given; + = active, no number.

SMILES	Ins promoter up	WT yeast gro inh	Autophagy mod	Lmaj promast	Insulin prom inh
O=C1c2ccccc2C(=O)N1CCCCN(C(=O)c1cc([N+](=O)[O-])cc([N+](=O)[O-])c1)c1ccc(Cl)cc1	0.45	24	i	99*	-19
Cc1ccc(-c2nnc(-c3ccc4c(c3)OCO4)o2)cc1	-0.62	-12	i	0	/
COc1cccc(C(=O)Nc2nc(C)cs2)c1	0.44	-2	i	5	-18
Cc1cc(NC(=O)CCC(=O)N(c2ccccc2)C(C(=O)NC2CCCC2)c2ccccc2)no1 (stereo not given)	/	7	i	0	13
O=C1NC(=O)/C(=C/c2ccccn2)S1	-0.03	/	/	/	/
CC1CN(c2ncnc3c2c(-c2ccccc2)cn3-c2ccc(F)cc2)CC(C)O1 (stereo not given)	-1.8	75*	i	26	/
O=C(NCC1(N2CCOCC2)CCCCC1)c1cccc(S(=O)(=O)N2CCc3ccccc3C2)c1	-1.6	0	i	64*	/
CC(=O)Nc1ccc(Cl)cc1C1COC(=O)C1=N (stereo not given)	-0.15	-6	i	-2	/
CC(C)=CCCC(C)CN1CCC(N2CCC(C(=O)N3CCCC3)CC2)CC1 (stereo not given)	0.36	6	i	73*	/
COc1ccc(-n2cnc3scc(-c4ccccc4)c3c2=O)cc1	-0.42	12	i	37	-28
O=C(O)c1ccc2c(c1)C(=O)N(c1cccc(S(=O)(=O)Nc3cccc(C(F)(F)F)c3)c1)C2=O	-0.13	-6	i	-11	/
COc1ccc(S(=O)(=O)N(NC2=NS(=O)(=O)c3ccccc32)C(=O)C(C)C)cc1	-0.31	-2	i	-6	-43
C=CCSc1nnc(-c2sc(-c3ccccc3)nc2C)n1C	-0.62	-8	i	2	-23
Cc1nn(C(C)(C)C)c(OC(=O)c2ccc3c(c2)OCO3)c1Sc1ccccc1	-1.2	75*	i	8	-36
COc1ccc(OC)c(-c2cc(C3CCN(c4cc(Cl)nc(N)n4)CC3)[nH]n2)c1	/	66*	i	100*	10
CCCN(CCC)C(=S)NC(=O)c1ccc(-c2ccccc2)cc1	0.42	68*	i	3	-50
COc1cc(OC)cc(-c2nnc(Nc3nc4c(F)cccc4s3)o2)c1	0.85	14	i	-7	-65
O=C(CN1C(=O)c2cccc3cccc1c23)Nc1ccccc1C(=O)NCc1ccco1	/	-86	i	82*	-14
Cc1ccc(/C=N/Nc2cn[nH]c(=O)n2)o1	-0.69	6	i	-6	-14
O=C(CN1CCN(c2ccc([N+](=O)[O-])cc2)CC1)Nc1nccs1	-0.23	5	i	-5	77*
S=C1NC(C23CC4CC(CC(C4)C2)C3)=CC(c2ccc3c(c2)OCO3)N1 (stereo not given)	-0.96	77*	i	25	-82
O=C(NCCCN1CCOCC1)c1ccc(Sc2ccc(F)cc2)c([N+](=O)[O-])c1	/	0	i	100*	-12
O=C(COc1ccccc1Cl)NCCCN1CCOCC1	-0.08	-5	i	80*	0
CC1CC(C)(C)NC(=S)N1CCC(=O)N1CCN(c2ccccc2)CC1 (stereo not given)	0.05	-2	i	7	33
O=C(CN(Cc1ccccc1)S(=O)(=O)c1ccccc1)N/N=C/c1ccc2c(c1)OCO2	-0.61	-1	i	63*	29
SMILES	Ins promoter up	WT yeast gro inh	Autophagy mod	Lmaj promast	Insulin prom inh
CN(C)S(=O)(=O)c1ccc(N2CCCC2)c(C(=O)Nc2nc(-c3ccc(F)cc3)cs2)c1	-0.43	-37	i	98*	-12
Cc1nc2ccccc2c(=O)n1NC(=O)c1ccccc1Cl	-0.3	74*	i	1	25
Cc1cccc(C)c1OC(=O)CSc1nnc(-c2ccccc2O)o1	1.3	7	i	0	3
COc1cc(/C=C(\C#N)C(=O)Nc2cccc3ncccc23)ccc1O	0.1	8	i	100*	/
CC(C)c1ccc(S(=O)(=O)Nc2ccc(SC(F)F)cc2)cc1	-0.71	85*	i	-10	/
COc1ccc(NC(=O)c2ccco2)cc1NC(=O)c1cccs1	-0.87	-10	i	16	-273
CCc1cccc2c(C(=O)C(F)(F)F)cn(CC(=O)N3CCOCC3)c12	-0.21	4	i	-4	/
Cc1c(NS(=O)(=O)c2ccc(Cl)c(C(=O)OCC(=O)NCc3ccco3)c2)c(=O)n(-c2ccccc2)n1C	-0.18	10	i	-5	-14
CCn1c(C(=O)N2CCCC(C(=O)NCCCc3ccccc3)C2)cc2sccc21 (stereo not given)	-1.8	-1	i	99*	-11
COc1ccc(/C=N/NC(=O)c2nn(-c3ccc(C)c(C)c3)c(=O)c3ccccc23)cc1	0.6	27	i	28	7
O=C1N=C(N2CCOCC2)S/C1=C\c1ccc(-c2ccccc2Cl)o1	-0.08	-3	+	1	/
CCN1CCCC1CNC(=O)c1ccc(Sc2ccc(F)cc2)c([N+](=O)[O-])c1 (stereo not given)	/	26	i	100*	/
COc1ccc(-c2noc(=O)n2CC(=O)N2CCC(Cc3ccccc3)CC2)cc1	-0.15	-1	i	96*	/
CCn1c(C)c(C(C)=O)c(SC)nc1=S	0.3	-10	i	-1	33
COc1ccc(NC(=O)Cn2nc([N+](=O)[O-])c(Cl)c2C)cc1OC	-0.48	/	/	/	/
CCOC(=O)c1c(CN2CCN(CCO)CC2)n(C)c2cc(Br)c(OC)cc12	-2.3	12	i	54*	/
O=C(c1cc2nc(-c3ccccc3)cc(-c3ccccc3)n2n1)N1CCCC1	-0.43	10	i	42	/
CN1CCC(OC(=O)COc2ccccc2)CC1	-1.1	-11	i	-1	18
CN(C)c1cccc2c1c(NC(=O)c1ccc(Cl)cc1)nn2C	0.64	/	/	/	/
COC(=O)c1c(NC(=O)CSc2nc3ccccc3c(=O)n2Cc2ccco2)sc(C)c1C	-0.12	1	i	14	-6
C=CCNCCOCCOc1ccc(C)cc1[N+](=O)[O-]	-0.05	9	i	81*	-58
Cn1c(CN2CCN(c3cccc(Cl)c3)CC2)nc2ccccc21	/	38	i	68*	31
CNC(=S)N(CCc1c(C)[nH]c2ccc(OC)cc12)Cc1cccnc1	-0.2	-7	i	33	51
Fc1ccc(-n2cc(-c3ccccc3)c3c(NN4CCOCC4)ncnc32)cc1	-0.16	1	i	97*	17
O=C(ONC1=NCCCCC1)c1ccc([N+](=O)[O-])cc1	-0.96	-5	i	0	-3
SMILES	Ins promoter up	WT yeast gro inh	Autophagy mod	Lmaj promast	Insulin prom inh
Cc1ccc(C)c(NC(=S)N(CCc2nc3cc(C)c(C)cc3[nH]2)Cc2cccnc2)c1	/	-3	i	3	-32
CCN(CC)C(=O)CS(=O)(=O)CC(=O)Nc1cc(OCCOC)c(Cl)cc1Cl	-0.1	-2	i	-3	/
COc1ccc(-c2nnc(NC(=O)c3ccc(S(=O)(=O)N4CCc5ccccc5C4)cc3)o2)cc1	0.21	-10	i	99*	-23
COC(=O)/C(=C/c1ccco1)NC(=O)c1ccco1	0.31	-8	i	80*	11
CN1CCN(CC(O)COC(c2ccccc2)c2ccccc2)CC1 (stereo not given)	1.2	-10	i	-1	-17
COCCn1c(-c2ccc(-c3ccc([N+](=O)[O-])cc3Br)o2)nc2c1c(=O)[nH]c(=O)n2CC(C)C	1.1	48	i	73*	-114
CCOC(=O)CSc1nc(N)c(C(=O)Nc2ccc(N(C)C)cc2)s1	0.11	-3	i	3	/
CN(C)c1cccc(C(=O)NNC(=S)NC2CC3CCC2C3)c1 (stereo not given)	0.21	-12	i	-3	-7
Cc1ccc(-c2nc(SCC(=O)N(C)C3CCS(=O)(=O)C3)[nH]c2-c2ccc(C)cc2)cc1 (stereo not given)	/	-1	i	94*	-11
